From PubChem BioAssay (NCATS)
Values joined by “and” are separate entries in the source; they are usually repeats but may differ in a detail not shown here. Equal entries are not always repeated. Results filed as inconclusive are left out. A number with no mark means an inactive call. Active and inactive are the calls of the source. The call rests on the fitted dose curve; in most records, active means well fitted inhibition curve with a large enough effect; inconclusive means small, poorly fitted or top-dose-only effect; inactive means flat fitted curve, though single readings scatter.

These molecules were tested on KB-3-1 (assay: Cytotoxic Profiling of Annotated Libraries Using Quantitative High-Throughput Screening (AID 1296008; further: nearly all actives have a fitted effect of over 60% in size)). Conditions: Five cell lines viability, CellTiter-Glo ATP luminescence, 48-72 h; max response: active compounds read low.
From the text: Cell-based phenotypic screening is a commonly used approach to discover biological pathways, novel drug targets, chemical probes and high-quality hit-to-lead molecules. Many hits identified from high-throughput screening campaign are ruled out through a series of follow-up potency, selectivity/specificity, and cytotoxicity assays. Prioritization of molecules with little or no cytotoxicity for a more in-depth downstream evaluation influence the future direction of projects, so cytotoxicity profiling of the screening libraries at early stage is essential for increasing the likelihood of candidate success. […] For the annotated library, we also examined the primary targets and mechanistic pathways regularly associated with cell death. To our knowledge, this is the first study to use high-throughput screening to profile large libraries for cytotoxicity assessment in both normal and cancer cell lines. In summary, the results generated here constitutes a valuable resource for the scientific community and provides insight on identifying cytotoxic compounds with particular mechanisms of action, and prioritizing compounds with suitable cytotoxicity profile for further evaluation.
A pintool (Kalypsys) was used to transfer 23 nL of compound solution to the 1536-well assay plates. After 48 or 72 hr incubation at 37 degree Celsius, 5% CO2 and 95% humidity, 2.5 uL of CellTiter-Glo (Promega) was dispensed into each well using a dispenser (Aspect Automation, St. Paul, MN) with solenoid valves (Lee Valves, Westbrook CT). Plates were left at room temperature for 10 min before imaging the ATP-coupled luminescence using a ViewLux microplate imager (PerkinElmer, Waltham, MA).
On the % scale 0 is the no-effect control and ±100 the full control effect; potency means the concentration at half of the fitted maximal effect.

Compound	max response	outcome	Potency
NCC(=O)O	-10.5%		
CC(C)(C)c1nnc(NS(=O)(=O)c2ccccc2)s1	3.82%		
CC(=O)O[C@@H]1C(=O)O[C@@H]2[C@H]1OC(=O)[C@@H]2OC(C)=O		inactive	
Cc1cc(O)c2c(O)c3c(O)cccc3cc2c1	-20.5%		
CC(C)(C)C(=O)OCOC(=O)C1N2C(=O)CC2S(=O)(=O)C1(C)C (stereo not given)	-11.8%		
CC(=O)Nc1ccc(S(=O)(=O)Nc2cc(C)on2)cc1	-4.05%		
CCOC(=O)NNc1ccc(N(CC)CC(C)O)nn1 (stereo not given)	-6.42%		
CC(=O)CC/C=C(\C)CC/C=C(\C)CC/C=C(\C)CCC=C(C)C	-13.4%		
CCCC(=O)O[C@]1(C(=O)COC(=O)CC)CC[C@H]2[C@@H]3CCC4=CC(=O)CC[C@]4(C)[C@H]3[C@@H](O)C[C@@]21C	-1.68%		
CC(C)(C)C(O)/C=C/c1ccc2c(c1)OCO2 (stereo not given)	-0.272%		
Nc1nnnn1-c1ccccc1	7.05%		
CC(=O)N(CC(O)CO)c1c(I)c(C(=O)NCCO)c(I)c(C(=O)NCC(O)CO)c1I (stereo not given)	-13%		
c1ccc2occc2c1	-9.71%		
C[C@@]12CCC[C@H]1[C@@H]1CC[C@H]3C[C@@H](O)CC[C@]3(C)[C@H]1CC2	-1.74%		
CN1[C@@H]2CC[C@H]1CC(NC(=O)n1c(=O)[nH]c3ccccc31)C2 (stereo not given in full)	-6.43%		
CCCN(CCC)C(=O)C(CCC(=O)OCCCN1CCN(CCOC(=O)Cc2c(C)n(C(=O)c3ccc(Cl)cc3)c3ccc(OC)cc23)CC1)NC(=O)c1ccccc1 (stereo not given)	-0.886%		
CCCCC(=O)OCC(=O)[C@H]1[C@H](C)C[C@H]2[C@@H]3C[C@H](F)C4=CC(=O)C=C[C@]4(C)[C@@]3(F)[C@@H](O)C[C@@]21C	-3.44%		
N#C/C(=C1/SC[C@@H](c2ccc(Cl)cc2Cl)S1)n1ccnc1	-3.46% and -14.6% and -17.3%		
CC(=O)[C@H]1CC[C@H]2[C@@H]3C=CC4=CC(=O)CC[C@@]4(C)[C@@H]3CC[C@]12C	-2.29%		
CCCCCC1Nc2cc(C(F)(F)F)c(S(N)(=O)=O)cc2S(=O)(=O)N1 (stereo not given)	-12.8%		

Compound	max response	outcome	Potency
CC1CC(=O)NN=C1c1ccc(NCC(C)(C)NCC(O)COc2cc(Cl)ccc2C#N)cc1 (stereo not given)	-1.42%		
COc1cc(C=O)ccc1O	-6.73%		
COC(=O)c1c(Cl)c(Cl)c(C(=O)OC)c(Cl)c1Cl	-7.26%		
O=C(O)/C=C(\CC(=O)O)C(=O)O	-12.2%		
CC1c2ccccc2CN1NC(=O)c1ccc(Cl)c(S(N)(=O)=O)c1 (stereo not given)	8.25%		
Cc1cccc(N(C)C(=S)Oc2ccc3c(c2)CCC3)c1	-1.52%		
OCCc1ccccc1	-8.71%		
C[N+]1(CC2COC(c3ccccc3)(c3ccccc3)O2)CCCCC1 (stereo not given)	-21.8%		
CCOC(=O)c1ccc(NC(=O)CN2CCCCC2)cc1		inactive	
COc1cc(NS(=O)(=O)c2ccc(N)cc2)nc(C)n1		inactive	
N[C@@H](Cc1cc(I)c(O)c(I)c1)C(=O)O	-0.833%		
CCCCCCCCCCCCCCCC[n+]1ccccc1			14.6 µM (active)
CC(C)(c1ccc(O)cc1)c1ccc(O)cc1	-17.4%		
CCc1cc(S(=O)(=O)O)c2cc(C(C)C)cccc1-2	7.96%		
C1N2CN3CN1CN(C2)C3	-1.26%		
C[N+]1(C)CCC(OC(=O)C(O)(c2ccccc2)C2CCCC2)C1 (stereo not given)	-6.32% and -2.46%		
Cc1cc(C(C)(C)C)c(O)c(C(C)(C)C)c1	-9.85%		
CC(C)(C)c1ccc(O)c(O)c1	-6.07%		
Nc1ncnc2n[nH]c(Nc3ccc(F)cc3)c12		inactive	
CN(C)CCOC1=Cc2ccccc2Sc2ccc(Cl)cc21	-15.8%		
